Test results reported in PubChem BioAssay (Tox21).
Inconclusive results are not listed. Activity calls are given as the source filed them. Unless noted, calls follow the shape of the dose curve; as a rule, active = well fitted curve in the direction sought with a large enough effect in the repeat runs; inconclusive = weak or mixed curves; inactive = no such curve, though single readings can be large; an effect the other way counts as inactive or inconclusive.

Experiments:
[1] = qHTS assay to identify small molecule antagonists of the androgen receptor (AR) signaling pathway using the MDA cell line in the presence of 0.5 nM R1881 - cell viability counter screen (AID 1259242); also: nearly all actives have a fitted effect of over 45% in size; also: potency is read from the fitted curve at half-maximal effect
Procedure, shortened: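 R1881 at 0.5 nM final stimulated MDA-kb2 cells during 16 hr compound treatment at 37C. Cytotoxicity read: CellTiter-Fluor fluorescence after 30 min.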

[2] = target: Estrogen receptor (Homo sapiens) (UniProt P03372); experiment: qHTS assay to identify small molecule antagonists of the estrogen receptor alpha (ER-alpha) signaling pathway using the BG1 cell line in the presence of 0.1 nM 17-beta-estradiol (AID 1259244); also: nearly all actives have a fitted effect of over 50% in size; also: potency is read from the fitted curve at half-maximal effect
Procedure, shortened: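 VM7Luc4E2; 4xERE-luciferase; 0.1 nM E2 final; 22 h co-incubation, 37C; ONE-Glo luminescence after 30 min at room temperature.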

[3] = qHTS assay to identify small molecule HDAC inhibitors (AID 1259364);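 also: wild-type HCT-116 cells with endogenous class I/II HDAC activity; top concentration of the series differs between compounds; nearly all actives have a fitted effect of over 45% in size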
Procedure, shortened: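 Relative class I and II HDAC activity is taken from the luminogenic signal in HCT-116 cells, with compound exposure 2 hr and reagent development 30 min at room temperature.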

[4] = qHTS assay to identify small molecule HDAC inhibitors - cell viability counter screen (AID 1259365); also: nearly all actives have a fitted effect of over 50% in size; also: potency is read from the fitted curve at half-maximal effect
Procedure, shortened: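 Wild-type HCT-116 cells were seeded at 1,500 per well, incubated overnight at 37 C, then exposed to compounds in DMSO for 2hr. Viability was read by CellTiter-Glo luminescence after 30min at room temperature.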

[5] = qHTS assay to identify small molecule antagonists of the sonic hedgehog signaling (Shh) pathway - cell viability counter screen (AID 1259367); also: nearly all actives have a fitted effect of over 55% in size; also: potency is read from the fitted curve at half-maximal effect
Procedure, shortened: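 After a 4 hr settling period, 3T3 Gli1-Luc cells were treated with DMSO-dissolved chemicals and conditioned medium, kept 24 hr at 37C in 5% CO2, and assayed for viability by CellTiter-Fluor fluorescence following 1 hr reagent incubation.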

[6] = qHTS assay to identify small molecule agonists of the sonic hedgehog signaling (Shh) pathway (AID 1259368; calls by dose curve; also: series mostly up to about 92 µM; nearly all actives have a fitted effect of over 15% in size)
Procedure, shortened: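 Mouse fibroblast (NIH/3T3) reporter cells with stably integrated Gli1-Luc were treated 24 hr with compound; firefly luciferase luminescence served as the read-out.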

[7] = qHTS assay to identify small molecule antagonists of the sonic hedgehog signaling (Shh) pathway (AID 1259369; calls by dose curve; also: nearly all actives have a fitted effect of over 45% in size; also: potency is read from the fitted curve at half-maximal effect)
Procedure, shortened: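 Conditioned medium drives Shh signalling in 3T3Gli1-Luc cells; compounds in DMSO co-applied, 24hr at 37 C, then luciferase luminescence.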

[8] = qHTS assay to identify small molecule agonists of the androgen receptor (AR) signaling pathway in the presence of an antagonist - cell viability counter screen (AID 1259379); also: nearly all actives have a fitted effect of over 25% in size; also: potency is read from the fitted curve at half-maximal effect
Procedure, shortened: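 A CellTiter-Fluor read-out measured viability of MDA-kb2 reporter cells (MMTV promoter with AR and GR response elements). Treatment: nilutamide 3.0uM final with compounds at 15 concentrations, 16 hr, 37C, 0% CO2.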

[9] = qHTS assay to identify small molecule agonists of the estrogen receptor beta (ER-beta) signaling pathway - cell viability counter screen (AID 1259380); also: nearly all actives have a fitted effect of over 30% in size; also: potency is read from the fitted curve at half-maximal effect
Procedure, shortened: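 Cells used were ER-beta-UAS-bla HEK293T in medium with 2% charcoal-stripped FBS. They were treated for 16 hr at 37C. Viability came from CellTiter-Glo luminescence.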

[10] = qHTS assay to identify small molecule antagonists of the estrogen receptor beta (ER-beta) signaling pathway - cell viability counter screen (AID 1259382); also: nearly all actives have a fitted effect of over 55% in size; also: potency is read from the fitted curve at half-maximal effect
Procedure, shortened: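 Agonist-stimulated (1nM E2) ER-beta-UAS-bla HEK293T cells are incubated with library compounds for 16 hr at 37C. Cell viability is then assessed in the reporter-assay wells by adding CellTiter-Glo and reading luminescence after 30 min.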

[11] = target: Estrogen receptor (Homo sapiens) (UniProt P03372); experiment: qHTS assay to identify small molecule agonists of the estrogen receptor alpha (ER-alpha) signaling pathway in the presence of an antagonist (AID 1259383; calls by dose curve; also: top concentration of the series differs between compounds; nearly all actives have a fitted effect of over 15% in size)
Procedure, shortened: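 Using VM7Luc4E2 cells seeded 24hr before treatment, antagonist ICI-182,780 (10.0nM final) was added, followed by compounds at 15 concentrations. Plates incubated 22hr; ONE-Glo luminescence quantified reporter activity.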

[12] = qHTS assay to identify small molecule agonists or antagonists of the thyroid stimulating hormone receptor (TSHR) signaling pathway - wild type cell line counter screen (AID 1259384; calls by dose curve)
Procedure, shortened: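 Wild-type HEK293 cells were plated 18 h at 37 C/5% CO2, pin-dosed with compound plus Ro20-1724 medium, held 30 min at room temperature, then given cAMP-d2 and anti-cAMP-cryptate; fluorescence was read after 1 h. Fifteen concentrations, triplicate.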

[13] = target: Androgen receptor (Homo sapiens) (UniProt P10275); experiment: qHTS assay to identify small molecule antagonists of the androgen receptor (AR) signaling pathway using the MDA cell line in the presence of 0.5 nM R1881 (AID 1259243); also: nearly all actives have a fitted effect of over 50% in size; also: potency is read from the fitted curve at half-maximal effect
Procedure, shortened: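 We exposed MDA-kb2 cells to compounds under 0.5 nM R1881 stimulation for 16 hr at 37C and quantified MMTV-driven luciferase by luminescence.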

[14] = qHTS assay to identify small molecule agonists of the sonic hedgehog signaling (Shh) pathway - cell viability counter screen (AID 1259366); also: nearly all actives have a fitted effect of over 50% in size; also: potency is read from the fitted curve at half-maximal effect
Procedure, shortened: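 NIH/3T3-derived 3T3 Gli1-Luc cells (stable Gli1-responsive firefly luciferase reporter) were seeded, rested 4 hr at 37 C/5% CO2, then exposed to compounds in DMSO for 24 hr; viability was read by CellTiter-Fluor fluorescence in the same wells.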

[15] = target: Androgen receptor (Homo sapiens) (UniProt P10275); experiment: qHTS assay to identify small molecule agonists of the androgen receptor (AR) signaling pathway in the presence of an antagonist (AID 1259381; calls by dose curve; also: nearly all actives have a fitted effect of over 15% in size)
Procedure, shortened: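 Using human MDA-kb2 cells with an MMTV promoter–luciferase construct (AR and GR response elements), agonist activity is scored under 3.0uM nilutamide (final) co-treatment; 16hr incubation, 37C, luminescence readout via ONE-Glo.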

[16] = target: Thyrotropin receptor (Homo sapiens) (UniProt P16473); experiment: qHTS assay to identify small molecule antagonists of the thyroid stimulating hormone receptor (TSHR) signaling pathway (AID 1259385; calls by dose curve; also: nearly all actives have a fitted effect of over 20% in size)
Procedure, shortened: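 TSHR-HEK293 cells were plated and held 18 h at 37C/5% CO2, then given compound plus Ro20-1724 and stimulated with TSH at 1.5 ng/mL final. After 30 min at room temperature, cAMP was detected with cAMP-d2/anti-cAMP-cryptate (1 h) by fluorescence.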

[17] = target: Estrogen receptor beta (Homo sapiens) (UniProt Q92731); experiment: qHTS assay to identify small molecule agonists of the estrogen receptor beta (ER-beta) signaling pathway (AID 1259377; active = well fitted activation curve with a large enough effect in the signal ratio in the repeat runs, not every such curve was filed as active; the % refers to the signal ratio)
Procedure, shortened: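 ER-beta-UAS-bla HEK293T (GripTite) cells carrying a UAS-driven beta-lactamase reporter, in medium with 2% charcoal-stripped FBS, were exposed to compounds for 16 hr at 37C; LiveBLAzer B/G FRET substrate was then added and fluorescence read after 2 hours at room temperature.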

[18] = target: Estrogen receptor beta (Homo sapiens) (UniProt Q92731); experiment: qHTS assay to identify small molecule antagonists of the estrogen receptor beta (ER-beta) signaling pathway (AID 1259378; active = well fitted inhibition curve with a large enough effect in the signal ratio in the repeat runs, not every such curve was filed as active; the % refers to the signal ratio; also: potency is read from the fitted curve at half-maximal effect)
Procedure, shortened: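 ER-beta-UAS-bla HEK293T (GripTite) cells in 2% charcoal-stripped FBS medium were preincubated 6 hr at 37C, dosed with compound, then stimulated with 1 nM E2 (final) for 16 hr; beta-lactamase reporter read by B/G FRET fluorescence after 2 hr substrate loading.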

[19] = qHTS assay to identify small molecule phospholipidosis (PLD) inducers (AID 1259344; active = well fitted curve in the direction sought with a large enough effect; an effect the other way counts as inactive or inconclusive)
Procedure, shortened: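 HepG2 cells grown on collagen I take up LipidTOX Red while exposed to compound for 24 h; after fixation they are imaged at 20x and pit metrics are extracted.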

Measured: Potency

Chain of Androgen receptor (Homo sapiens) (P10275 whole entry, looked up): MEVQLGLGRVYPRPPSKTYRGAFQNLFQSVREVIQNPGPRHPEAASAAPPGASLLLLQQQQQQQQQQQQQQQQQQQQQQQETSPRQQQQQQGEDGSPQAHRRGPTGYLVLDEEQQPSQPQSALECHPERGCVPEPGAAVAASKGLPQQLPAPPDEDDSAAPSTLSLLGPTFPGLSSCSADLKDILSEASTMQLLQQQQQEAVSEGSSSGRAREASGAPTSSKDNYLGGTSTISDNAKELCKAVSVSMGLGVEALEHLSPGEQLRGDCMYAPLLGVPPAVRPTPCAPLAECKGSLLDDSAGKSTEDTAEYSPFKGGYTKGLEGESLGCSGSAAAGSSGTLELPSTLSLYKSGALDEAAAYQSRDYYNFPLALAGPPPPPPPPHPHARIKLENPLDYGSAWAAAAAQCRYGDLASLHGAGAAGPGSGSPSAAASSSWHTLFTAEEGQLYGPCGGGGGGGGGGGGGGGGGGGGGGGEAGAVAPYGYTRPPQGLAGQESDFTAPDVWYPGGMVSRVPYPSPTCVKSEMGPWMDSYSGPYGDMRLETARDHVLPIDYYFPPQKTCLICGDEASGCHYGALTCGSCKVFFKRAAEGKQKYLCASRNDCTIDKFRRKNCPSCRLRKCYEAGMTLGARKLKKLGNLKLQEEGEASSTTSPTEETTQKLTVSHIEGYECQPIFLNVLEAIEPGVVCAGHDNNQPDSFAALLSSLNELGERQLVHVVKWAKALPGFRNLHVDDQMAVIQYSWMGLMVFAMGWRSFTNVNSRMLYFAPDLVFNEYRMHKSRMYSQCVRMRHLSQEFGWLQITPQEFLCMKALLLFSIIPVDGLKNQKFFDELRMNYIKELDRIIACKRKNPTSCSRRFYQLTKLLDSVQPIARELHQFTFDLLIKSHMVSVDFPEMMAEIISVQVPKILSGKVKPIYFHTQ
Chain of Estrogen receptor (Homo sapiens) (P03372 whole entry, looked up): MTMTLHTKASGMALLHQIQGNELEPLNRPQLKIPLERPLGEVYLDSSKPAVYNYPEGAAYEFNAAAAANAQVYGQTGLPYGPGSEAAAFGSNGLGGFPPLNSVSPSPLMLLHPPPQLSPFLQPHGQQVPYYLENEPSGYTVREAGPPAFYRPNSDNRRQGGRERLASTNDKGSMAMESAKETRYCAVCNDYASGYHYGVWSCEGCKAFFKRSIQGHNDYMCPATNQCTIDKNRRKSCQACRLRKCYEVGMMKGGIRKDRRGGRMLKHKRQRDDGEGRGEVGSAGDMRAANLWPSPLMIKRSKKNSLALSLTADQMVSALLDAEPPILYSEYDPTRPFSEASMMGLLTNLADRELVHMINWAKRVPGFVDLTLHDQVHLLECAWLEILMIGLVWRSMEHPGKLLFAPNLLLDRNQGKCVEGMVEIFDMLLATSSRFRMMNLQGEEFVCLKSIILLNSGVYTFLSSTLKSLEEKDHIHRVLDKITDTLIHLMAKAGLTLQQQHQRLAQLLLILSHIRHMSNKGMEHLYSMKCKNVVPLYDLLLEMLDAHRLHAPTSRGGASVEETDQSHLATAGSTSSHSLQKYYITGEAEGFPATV
Chain of Estrogen receptor beta (Homo sapiens) (Q92731 whole entry, looked up): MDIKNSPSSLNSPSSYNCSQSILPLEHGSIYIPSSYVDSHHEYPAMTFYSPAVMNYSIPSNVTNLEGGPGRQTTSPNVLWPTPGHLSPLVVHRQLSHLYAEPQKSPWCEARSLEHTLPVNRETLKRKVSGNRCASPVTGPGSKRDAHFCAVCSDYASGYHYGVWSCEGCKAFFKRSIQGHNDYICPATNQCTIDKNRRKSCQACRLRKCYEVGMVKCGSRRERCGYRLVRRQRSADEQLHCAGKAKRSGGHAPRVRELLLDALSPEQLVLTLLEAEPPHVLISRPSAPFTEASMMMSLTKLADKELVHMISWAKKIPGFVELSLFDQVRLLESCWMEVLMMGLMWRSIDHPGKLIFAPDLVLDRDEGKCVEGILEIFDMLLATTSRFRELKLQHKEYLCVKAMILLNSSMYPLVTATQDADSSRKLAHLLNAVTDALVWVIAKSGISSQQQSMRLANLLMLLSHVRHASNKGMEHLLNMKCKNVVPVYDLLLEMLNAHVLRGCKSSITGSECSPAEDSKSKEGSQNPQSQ
Chain of Thyrotropin receptor (Homo sapiens) (P16473 whole entry, looked up): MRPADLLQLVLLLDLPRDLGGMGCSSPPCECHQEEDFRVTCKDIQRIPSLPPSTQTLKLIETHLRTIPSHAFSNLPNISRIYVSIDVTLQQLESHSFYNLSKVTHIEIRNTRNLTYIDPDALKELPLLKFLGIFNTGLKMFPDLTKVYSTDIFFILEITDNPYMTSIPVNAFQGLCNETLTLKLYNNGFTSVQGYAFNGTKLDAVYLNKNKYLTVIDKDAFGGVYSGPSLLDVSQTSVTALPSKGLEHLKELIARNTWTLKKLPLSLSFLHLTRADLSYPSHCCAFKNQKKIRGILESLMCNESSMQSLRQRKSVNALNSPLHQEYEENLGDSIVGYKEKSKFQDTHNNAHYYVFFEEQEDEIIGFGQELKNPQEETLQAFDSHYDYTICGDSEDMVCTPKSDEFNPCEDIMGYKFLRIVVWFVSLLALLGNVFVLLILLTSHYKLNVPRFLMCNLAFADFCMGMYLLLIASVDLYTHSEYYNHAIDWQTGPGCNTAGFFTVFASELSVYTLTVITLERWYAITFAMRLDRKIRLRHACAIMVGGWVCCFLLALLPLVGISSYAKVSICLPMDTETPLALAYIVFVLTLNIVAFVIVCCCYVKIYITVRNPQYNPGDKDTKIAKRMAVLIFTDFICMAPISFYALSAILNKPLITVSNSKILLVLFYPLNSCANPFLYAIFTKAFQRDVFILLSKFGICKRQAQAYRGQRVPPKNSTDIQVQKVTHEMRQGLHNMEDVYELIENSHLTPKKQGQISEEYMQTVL

CCCN(CCC)c1c([N+](=O)[O-])cc(C(F)(F)F)c(N)c1[N+](=O)[O-]
active: [1] 60.9 µM | [2] 54.3 µM | [4] 60.9 µM | [5] 60.9 µM | [7] 21.6 µM | [8] 60.9 µM | [9] 21.6 µM | [10] 30.5 µM
inactive: [3] | [6] | [11] | [12]

O=C(OCC1CO1)C1CCCCC1C(=O)OCC1CO1 (stereo not given)
active: [14] 13.7 µM | [5] 13.7 µM
not listed: [2] | [7] | [11] | [17] | [18] | [19]
inactive: all other assays above

C=C(C)C(=O)OCC[N+](C)(C)C
active: [13] 30.5 µM
not listed: [2] | [5] | [11] | [14] | [16] | [19]
inactive: all other assays above

CCCCN(CCCC)c1ccc(C(=O)c2ccccc2C(=O)O)c(O)c1
active: [9] 15.5 µM
not listed: [2] | [4] | [10] | [11] | [17] | [18] | [19]
inactive: all other assays above

O=C(Oc1ccccc1)c1ccccc1C(=O)Oc1ccccc1
active: [13] 54.5 µM | [18] 48.6 µM
inactive: [1] | [2] | [3] | [4] | [5] | [6] | [15] | [11]

CCCCCCCCCOC(=O)c1ccc(O)cc1
active: [13] 42.7 µM | [14] 60.3 µM | [9] 53.7 µM
inactive: [1] | [3] | [4] | [5] | [6] | [7] | [15] | [12]

CSc1ccc(C(=O)c2[nH]c(=O)[nH]c2C)cc1
not listed: [11] | [13] | [15] | [17] | [18]
inactive: all other assays above
